In PubChem BioAssay (Tox21):
Results filed as inconclusive are left out. Active and inactive are the calls of the source. Calls follow the shape of the dose curve; as a rule, active = well fitted curve in the direction sought with a large enough effect in the repeat runs; inconclusive = weak or mixed curves; inactive = no such curve, though single readings can be large; an effect the other way counts as inactive or inconclusive.

Tests used:
[1] = qHTS RealTime-Glo MT Cell Viability Assay in HEK293 cells - 0 hour (AID 1224880); also: top concentration of the series differs between compounds; nearly all actives have a fitted effect of over 45% in size
Procedure, shortened: (§1)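 HEK293 + NanoLuc + prosubstrate, 600 cells/well; 5 h, 37 C/5% CO2; compound 23 nL in DMSO by pintool; 37 C; luminescence read at 0, 8, 16, 24, 32 and 40 h time points.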

[2] = A CellTox Green Cytotoxicity Assay to monitor cytotoxicity in HEK293 cells - 32 hour (AID 1224881); also: nearly all actives have a fitted effect of over 40% in size
Procedure, shortened: (§2)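 Tox21 screen in HEK293: membrane-impermeant cyanine dye fluoresces on binding dead-cell DNA; compound pinned 5 h post-seeding, plates held at 37 C, signal read repeatedly through 40 h.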

[3] = A CellTox Green Cytotoxicity Assay to monitor cytotoxicity in HepG2 cells - 0 hour (AID 1224882); also: nearly all actives have a fitted effect of over 35% in size
Procedure, shortened: (§3)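 Measurements at 0, 8, 16, 24, 32 and 40 h of treatment captured CellTox Green fluorescence in HepG2 cells that had been co-plated with reagent and preincubated 5 h at 37 C/5% CO2.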

[4] = A CellTox Green Cytotoxicity Assay to monitor cytotoxicity in HepG2 cells - 32 hour (AID 1224883); also: nearly all actives have a fitted effect of over 50% in size
Procedure, shortened: as §3

[5] = A CellTox Green Cytotoxicity Assay to monitor cytotoxicity in HEK293 cells - 8 hour (AID 1224884); also: nearly all actives have a fitted effect of over 35% in size
Procedure, shortened: as §2

[6] = qHTS RealTime-Glo MT Cell Viability Assay in HepG2 cells - 16 hour (AID 1224885); also: nearly all actives have a fitted effect of over 50% in size
Procedure, shortened: (§4)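 Tox21 10K library screened in qHTS format on HepG2 cells carrying RealTime-Glo reagents. Compounds were added after a 5 h preincubation, and the luminescent signal from continuous culture was measured repeatedly during 40 h treatment.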

[7] = qHTS RealTime-Glo MT Cell Viability Assay in HEK293 cells - 24 hour (AID 1224886); also: top concentration of the series differs between compounds; nearly all actives have a fitted effect of over 50% in size
Procedure, shortened: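 Luminescence generated by NanoLuc from substrate produced by living HEK293 cells served as the viability signal. Each value reflects the reading at its stated time point during continuous 40 h compound exposure at 37 C.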

[8] = qHTS RealTime-Glo MT Cell Viability Assay in HEK293 cells - 8 hour (AID 1224887); also: top concentration of the series differs between compounds; nearly all actives have a fitted effect of over 50% in size
Procedure, shortened: as §1

[9] = A CellTox Green Cytotoxicity Assay to monitor cytotoxicity in HEK293 cells - 16 hour (AID 1224888); also: nearly all actives have a fitted effect of over 35% in size
Procedure, shortened: as §2

[10] = qHTS RealTime-Glo MT Cell Viability Assay in HepG2 cells - 0 hour (AID 1224889); also: nearly all actives have a fitted effect of over 50% in size
Procedure, shortened: as §4

[11] = A CellTox Green Cytotoxicity Assay to monitor cytotoxicity in HepG2 cells - 8 hour (AID 1224890); also: nearly all actives have a fitted effect of over 45% in size
Procedure, shortened: as §3

[12] = qHTS assay to identify small molecule antagonists of the estrogen receptor alpha (ER-alpha) signaling pathway using the BG1 cell line in the presence of 0.1 nM 17-beta-estradiol - cell viability counter screen (AID 1259241); also: nearly all actives have a fitted effect of over 40% in size
Procedure, shortened: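 Live-cell protease activity (CellTiter-Fluor fluorescence, 30 min) was read in the same wells after VM7Luc4E2 cells had been exposed to compounds with 0.1 nM 17beta-estradiol for 22 hr at 37C.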

[13] = qHTS assay to identify small molecule HDAC inhibitors - cell viability counter screen (AID 1259365)
Procedure, shortened: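 HCT-116 (wild type), 1,500 cells/well, overnight 37C/5% CO2; compound in DMSO 2hr; CellTiter-Glo 30min RT; luminescence read.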

[14] = qHTS assay to identify small molecule agonists of the sonic hedgehog signaling (Shh) pathway - cell viability counter screen (AID 1259366); also: nearly all actives have a fitted effect of over 50% in size
Procedure, shortened: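 CellTiter-Fluor fluorescence read-out, 1 hr at 37C, added after 23hr compound exposure. Cells: 3T3 Gli1-Luc, an NIH/3T3 clone with stably integrated Gli1-Luc reporter, plated 4hr before compound.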

[15] = molecular target: Estrogen receptor (Homo sapiens) (UniProt P03372); assay: qHTS assay to identify small molecule antagonists of the estrogen receptor alpha (ER-alpha) signaling pathway using the BG1 cell line in the presence of 0.1 nM 17-beta-estradiol (AID 1259244); also: nearly all actives have a fitted effect of over 50% in size
Procedure, shortened: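 Compounds were tested against 0.1 nM (final) 17beta-estradiol in VM7Luc4E2 cells, which express full-length ER-alpha and an ERE-luciferase reporter; luminescence was recorded following 22 h exposure.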

[16] = qHTS assay to identify small molecule HDAC inhibitors (AID 1259364);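 also: wild-type HCT-116 cells with endogenous class I/II HDAC activity; top concentration of the series differs between compounds; nearly all actives have a fitted effect of over 45% in size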
Procedure, shortened: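 Screening used wild-type human colon HCT-116 cells incubated overnight, dosed with compounds for 2 hours, and assayed with a homogeneous luminogenic HDAC I/II reagent for 30 minutes at room temperature.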

[17] = qHTS assay to identify small molecule antagonists of the sonic hedgehog signaling (Shh) pathway - cell viability counter screen (AID 1259367); also: nearly all actives have a fitted effect of over 55% in size
Procedure, shortened: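 CellTiter-Fluor signal in conditioned medium-stimulated 3T3 Gli1-Luc cells, 23 hr compound exposure, 37C.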

[18] = qHTS assay to identify small molecule antagonists of the androgen receptor (AR) signaling pathway using the MDA cell line in the presence of 0.5 nM R1881 - cell viability counter screen (AID 1259242); also: nearly all actives have a fitted effect of over 45% in size
Procedure, shortened: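 Concentration-response screen of compounds for toxicity in MDA-kb2 reporter cells: 16 hr at 37C with 0.5 nM R1881, endpoint live-cell protease fluorescence measured in the reporter wells.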
% is scaled to controls: 0 for no effect and ±100 for the full control effect.

Sequence of Estrogen receptor (Homo sapiens) (P03372 whole entry, looked up): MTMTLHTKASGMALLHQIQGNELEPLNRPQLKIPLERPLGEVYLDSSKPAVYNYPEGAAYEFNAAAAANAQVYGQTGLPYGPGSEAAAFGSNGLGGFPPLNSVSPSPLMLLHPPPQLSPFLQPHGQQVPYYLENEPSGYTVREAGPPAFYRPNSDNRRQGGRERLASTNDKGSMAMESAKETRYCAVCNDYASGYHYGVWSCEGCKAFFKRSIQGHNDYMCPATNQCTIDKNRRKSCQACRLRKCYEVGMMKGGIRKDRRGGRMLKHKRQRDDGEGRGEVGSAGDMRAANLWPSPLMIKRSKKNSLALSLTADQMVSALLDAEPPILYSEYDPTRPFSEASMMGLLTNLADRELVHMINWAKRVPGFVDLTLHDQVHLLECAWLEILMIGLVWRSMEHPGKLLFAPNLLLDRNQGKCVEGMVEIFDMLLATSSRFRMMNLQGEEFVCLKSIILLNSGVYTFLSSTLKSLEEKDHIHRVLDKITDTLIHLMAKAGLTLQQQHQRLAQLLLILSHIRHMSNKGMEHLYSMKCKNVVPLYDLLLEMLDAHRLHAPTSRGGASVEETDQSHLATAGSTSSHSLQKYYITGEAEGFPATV

CC(O)CN (stereo unspecified)
inactive: Potency [1] | Potency [2] | Potency [3] | Potency [4] | Potency [5] | outcome [6] | Potency [7] | Potency [8] | Potency [9] | Potency [10] | Potency [11] | Potency [12] | outcome [13] | Potency [14]

O=C(O)c1ccccc1-n1cc(C(=O)O)c(=O)c2cc(Nc3c(F)cc(F)cc3Cl)c(Cl)cc21
inactive: Potency [1] | Potency [2] | Potency [3] | Potency [4] | Potency [5] | outcome [6] | Potency [7] | Potency [8] | Potency [9] | Potency [10] | Potency [11] | Potency [12] | Potency [15] | Potency [16] | outcome [13] | Potency [14] | Potency [17]

OCCc1ccncc1
inactive: Potency [1] | Potency [2] | Potency [3] | Potency [4] | Potency [5] | outcome [6] | Potency [7] | Potency [8] | Potency [9] | Potency [10] | Potency [11] | Potency [12] | outcome [13] | Potency [14] | Potency [17]

O=C(O)c1cc(C(=O)O)cc([N+](=O)[O-])c1
inactive: Potency [1] | Potency [2] | Potency [3] | Potency [4] | Potency [5] | outcome [6] | Potency [7] | Potency [8] | Potency [10] | Potency [11] | Potency [12] | Potency [18] | Potency [16] | outcome [13] | Potency [14] | Potency [17]

CCCCCCCCCCCCCCCCCCCl
inactive: activity change, negative = cytotoxicity [1] 8.32% [at 6.97 µM] | cytotoxicity increase [2] 3.09% [at 6.97 µM] | cytotoxicity [3] 0.682% [at 6.97 µM] | cytotoxicity increase [4] -12.9% [at 6.97 µM] | cytotoxicity increase [5] 13.7% [at 6.97 µM] | activity change, negative = cytotoxic [6] -0.256% [at 6.97 µM] | activity change, negative = cytotoxicity [7] 2.37% [at 6.97 µM] | activity change, negative = cytotoxicity [8] 0.0634% [at 6.97 µM] | activity change, negative = cytotoxicity [10] 4.46% [at 6.97 µM] | cytotoxicity increase [11] 0.0897% [at 6.97 µM] | activity change, negative = cytotoxicity [12] 5.01% [at 8.39 µM] | viability change, negative = cytotoxic [18] 5.37% [at 8.39 µM] | activity change, negative = inhibition [16] 2.06% [at 8.39 µM] | activity change, negative = cytotoxicity [13] 1.46% [at 8.39 µM] | viability change, negative = cytotoxic [14] 3.36% [at 8.39 µM] | viability change, negative = cytotoxic [17] 0.635% [at 8.39 µM]

O=C1C=CCCC1
inactive: Potency [1] | Potency [2] | Potency [3] | Potency [4] | Potency [5] | outcome [6] | Potency [7] | Potency [8] | Potency [10] | Potency [11] | Potency [12] | Potency [18] | Potency [15] | Potency [16] | outcome [13] | Potency [14]

CC(C)(C)N
inactive: Potency [1] | Potency [2] | Potency [3] | Potency [4] | Potency [5] | outcome [6] | Potency [7] | Potency [8] | Potency [10] | Potency [11] | Potency [12] | Potency [18] | Potency [15] | Potency [16] | outcome [13] | Potency [14] | Potency [17]
